{
  "source": "PubChem BioAssay (NCATS)",
  "note": "Records with an inconclusive call do not appear. The source made the active and inactive calls. The call rests on the fitted dose curve; in most records, active means well fitted cell-killing curve with a large enough effect; inconclusive means small, poorly fitted or top-dose-only effect; inactive means flat fitted curve, though single readings scatter.",
  "data": [
    {"experiment": "MultiTox-Fluor Cytotoxicity Assay - LYMP1-003 - Live Cells (AID 962);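 further: cytotoxic hits lower the live-cell protease signal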", "conditions": "LYMP1-003 lymphoblastoid cells, MultiTox-Fluor live-cell protease fluorescence; series mostly up to 92.2 µM", "method_in_brief": "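qHTS, 1536-well; 2500 cells/well LYMP1-003; 5 hr 37 C settle; cpd 16 hr 37 C; MultiTox-Fluor reagent 60 min RT; live-cell protease fluor. 405/510; Hill-fit AC50; tetraoctylammonium bromide pos. ctrl.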", "values": [
      {"smiles": "Nc1ccccc1N", "outcome": "inactive"},
      {"smiles": "Cc1ccc(N)cc1O", "outcome": "inactive"},
      {"smiles": "CC(=O)O[C@@H]1CC(C)=C2[C@H]1[C@H](C)CC[C@H]2/C=C(\\C)C(=O)O", "outcome": "inactive"}
    ]},
    {"experiment": "Cell Viability - LYMP2-015 (AID 971);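 further: cells exposed to compound for 24 h; nearly all actives have a fitted effect of over 55% in size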", "conditions": "LYMP2-015 lymphoblastoid cell viability; series mostly up to 92.2 µM", "description": "(§1) NIH Chemical Genomics Center [NCGC]\n(§2) NIH Molecular Libraries Screening Centers Network [MLSCN]\n(§3) National Institutes of Environmental Health Sciences [NIEHS]\n(§4) National Toxicology Program [NTP]\n(§5) We have developed a 1536-well cell-based assay for quantitative high throughput screening (qHTS) against a number of cell lines to determine in vitro cytotoxicity of small molecules. This particular assay uses a human lymphoblastoid cell line (LYMP2-015) purchased from Coriell Institute for Medical Research.\n(§6) NCGC Assay Protocol Summary:\n(§7) The CellTiter-Glo luminescent cell viability assay (Promega) is a homogeneous method to measure the number of viable cells in culture. The end point readout of this assay is based on quantitation of intracellular ATP, an indicator of metabolic activity, using the luciferase reaction. Luciferase catalyzes the oxidation of beetle Luciferin to oxyluciferin and light in the presence of ATP. The luminescent signal is proportional to amount of ATP present.\n(§8) Using the CellTiter-Glo luminescent cell viability assay, the amount of cellular ATP was measured in the lymphoblastoid cell line with complete culture medium following compound treatment for 24 hours. The assay was performed in opaque white Kalypsys 1536-well plates. In the screen, tetraoctylammonium bromide was used as positive control. Library compounds were measured for their ability to cause acute toxicity in the cell line, as reflected by a decrease in intracellular ATP levels, in a concentration-dependent manner. […] AC50 values were determined from concentration-response data modeled with the standard Hill equation.\n(§9) qHTS protocol for CellTiter Glo lymphoblastoid cellular assay\n(§10) [Step] [Parameter] [Value] [Description]\n(§11) 1. Reagent; 5 uL; 2500 lymphoblastoid cells/well\n(§12) 2. Time; 5 hr; 37 C incubation\n(§13) 4. Controls; 23 nL; Tetraoctylammonium bromide 6.4pM to 92 uM\n(§14) 5. Time; 24 hr; 37 C incubation\n(§15) 6. Reagent; 5 uL; CellTiter Glo reagent […]\n(§16) 8. Detection; Luminescence; Viewlux plate reader\n(§17) Keywords: cell viability, cytotoxicity, lymphoblastoid cell line, luminescence, NTPHTS, NTPHTS_NCGC, NIEHS, DSSTox, MLSMR, MLSCN, NIH Roadmap, qHTS, NCGC", "values": [
      {"smiles": "Nc1ccccc1N", "outcome": "inactive"},
      {"smiles": "Cc1ccc(N)cc1O", "outcome": "inactive"},
      {"smiles": "CC(=O)O[C@@H]1CC(C)=C2[C@H]1[C@H](C)CC[C@H]2/C=C(\\C)C(=O)O", "outcome": "inactive"}
    ]},
    {"experiment": "Cell Viability - LYMP2-017 (AID 972); further: nearly all actives have a fitted effect of over 55% in size", "conditions": "LYMP2-017 lymphoblastoid cell viability; series mostly up to 92.2 µM", "description": "as §1, §2, §3, §4\nas §5, with “(LYMP2-017)” for “(LYMP2-015)”\nas §6, §7, §8, §9, §10, §11, §12, §13, §14, §15, §16, §17", "values": [
      {"smiles": "Nc1ccccc1N", "outcome": "inactive"},
      {"smiles": "Cc1ccc(N)cc1O", "outcome": "inactive"},
      {"smiles": "CC(=O)O[C@@H]1CC(C)=C2[C@H]1[C@H](C)CC[C@H]2/C=C(\\C)C(=O)O", "outcome": "inactive"}
    ]},
    {"experiment": "Cell Viability - LYMP2-019 (AID 973);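 further: cells exposed to compound for 24 h at 37 °C; nearly all actives have a fitted effect of over 55% in size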", "conditions": "LYMP2-019 lymphoblastoid cell line viability; series mostly up to 92.2 µM", "method_in_brief": "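Luminescent ATP read-out (CellTiter-Glo, 30 min room temperature) served as the viability measure after 24 hr treatment of lymphoblastoid cells at 37 C. Concentration-response data were fitted to the Hill equation for AC50.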", "values": [
      {"smiles": "Nc1ccccc1N", "outcome": "inactive"},
      {"smiles": "Cc1ccc(N)cc1O", "outcome": "inactive"},
      {"smiles": "CC(=O)O[C@@H]1CC(C)=C2[C@H]1[C@H](C)CC[C@H]2/C=C(\\C)C(=O)O", "outcome": "inactive"}
    ]},
    {"experiment": "Cell Viability - LYMP2-021 (AID 974);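 further: compound exposure lasts 24 hours at 37 °C; nearly all actives have a fitted effect of over 55% in size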", "conditions": "LYMP2-021 lymphoblastoid cells viability; series mostly up to 92.2 µM", "method_in_brief": "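Plate 2500 lymphoblastoid cells per well and incubate 5 hr at 37 C. Add compounds over a concentration range and incubate 24 hr at 37 C. Add CellTiter-Glo, wait 30 min at room temperature, read luminescence.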", "values": [
      {"smiles": "Nc1ccccc1N", "outcome": "inactive"},
      {"smiles": "Cc1ccc(N)cc1O", "outcome": "inactive"},
      {"smiles": "CC(=O)O[C@@H]1CC(C)=C2[C@H]1[C@H](C)CC[C@H]2/C=C(\\C)C(=O)O", "outcome": "inactive"}
    ]}
  ]
}
